# In the supplement of paper PMC11417369:
# ± gives the standard deviation of the averaged measurements. Whole data set: some 25,000 sequences, median “ln(normalized median fluorescence intensity)” near 8.6, cut for the highest 2% near 10. The entries come from a sample that favours the highest values as a whole.
# System: PfAP2-EXP AP2 domain (GST-tagged)
# Experiment: gcPBM binding intensity (ln(normalized median fluorescence intensity)); higher = stronger DNA binding
# How it was run: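 The highest Masliner-normalised natural-log median intensity across replicate spots of either probe orientation is reported as binding intensity. GST-tagged P. falciparum DNA-binding domains expressed in E. coli were applied for 1 h to an Agilent 4 × 180k array of primer-extended double-stranded 36-bp intergenic genomic probes plus negative controls, and bound protein was detected with Alexa488 anti-GST antibody and scanned at 488 nm.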
row,Sequence,gcPBM binding intensity (ln)
1,ATGTATGTATATACTTGTACATATTCATATTAGTAT [XGTACX_site1118],8.45 ± 0.35
2,TAAATATGAGGGAACACACACATGATATATAAATTC [CACACA_site2400],8.81 ± 0.43
3,ATATAATATTTCATGTGGACACATTTTATGATTGTA [XGTACX_site8770],8.74 ± 0.38
4,CTACATAAAAAAATATGTACATATATATATATATAT [XGTACX_site667],10 ± 0.46
5,ATTGTGTTAATAAAATGTACATTTTCTCTACTTTAA [XGTACX_site1199],8.8 ± 0.35
6,TATACAGACAGACACACACACATATATATATATATA [CACACA_site1734],10.1 ± 0.42
7,TAAAAAATAAAATACACACACATATATATATATATA [CACACA_site1323],10.2 ± 0.64
8,AGAATATTTATATGATGTACTTATATATATATATAT [XGTACX_site3021],9.97 ± 0.47
9,TAATATTAATCCTAGTGTACATTAATTTATATGTAT [XGTACX_site3583],8.51 ± 0.45
10,CAACAAAAGTTATTTACACACAAAAGGCAAGGAAAT [CACACA_site7013],8.94 ± 0.47
11,TGAAAAAATATAATTTGTACATATCAGGCAAAAATG [XGTACX_site1824],8.68 ± 0.38
12,AACTTACTTGGACATACACACATATATATATATATA [CACACA_site2978],10.2 ± 0.44
13,CATACAGACGAACACACACACATATAAATATAAATA [CACACA_site6443],8.74 ± 0.55
14,AAATAATTTACTTAATGTACATATATATATATATAT [XGTACX_site8594],10.59 ± 0.092
15,TTATACTATTTTTATACATGCATTTCTATATATTTT [TGCATGCA_site316],9.3 ± 0.28
16,TGAACAATATATAATAGTACATATTTATTTTTTTCT [XGTACX_site4256],8.13 ± 0.2
17,GTAATACCCAAACACACACACATACCCATATATATA [CACACA_site5510],8.88 ± 0.52
18,CTGAATGTATATATTTGTACATATATATATATATAT [XGTACX_site5557],10.4 ± 0.22
19,CGAAATCATATGTACACACACATATATATATATATA [CACACA_site2151],10.2 ± 0.62

row,Sequence,gcPBM binding intensity (ln)
1,GGGGGGAGGGTGAATACACACGTAATAATCATAAAC [CACACA_site8502],10.6 ± 0.22
2,TATATTTTACTCTTCACACATATACTCAATTTATAT [CACACA_site5357],8.94 ± 0.31
3,ATAATCATAAAATAAACACACATATATAAATATATT [CACACA_site276],8.27 ± 0.47
4,AAGAAAAGTAAATATGCATGTAGGGTAGGTTATTTT [TGCATGCA_site46],8.94 ± 0.23
5,ATTTTTAAATACAGTACACACATGGGTTTAAATTAT [CACACA_site2884],8.63 ± 0.38
6,GAACATACTCAAATAGCACACACATAAATAAAAATG [CACACA_site9283],8.89 ± 0.56
7,TACACAAGCGGACACACACACATATATATATATATA [CACACA_site4832],10.3 ± 0.13
8,CATATTCCCCCCCACACACACACACGCATACATACC [CACACA_site7148],11.1 ± 0.19
9,TATATAATTATAAGAACACACATATATATATATATA [CACACA_site2472],10.2 ± 0.2
10,ATATAACACAAGGGCACACATATACCTTTCCTTTTT [CACACA_site412],8.77 ± 0.36
11,TCAAAAATTTATATAGTGCAATATATATATAATGTA,8.31 ± 0.42
12,ATATATATATATATAGTGCACATTTATATAATTATT,10.3 ± 0.17
13,TAATATAACAAAAAAATAAAATAAAATAAAAAATAA [CACACA_negctrl_site109],8.4 ± 0.41
14,ATATATATATATATATGTACATATATATTGTTGATC [XGTACX_site8893],10.1 ± 0.26
15,TATATATATAACAGAATGCACTTTATATGTTCATAT [GTGCAC_site9880],8.94 ± 0.14
16,ATATATGCATATATATGTACATATATATATATATAT [XGTACX_site7403],9.93 ± 0.4
17,TAATTTTAAATATCTTCACACATTATATTTTTATAT [CACACA_site5411],8.34 ± 0.42
18,TTATATTAAACAAACACACACATATATATATATATA [CACACA_site2382],10.1 ± 0.47
19,TAAAAAATAAGATATACACACATATATATATATATA [CACACA_site2324],10.2 ± 0.42

row,Sequence,gcPBM binding intensity (ln)
1,TATAAAATGTAATCTGAACACACATATTTTTTTAAT [CACACA_site8521],8.11 ± 0.37
2,TATAATATAAGGATCACACACAAACACCCATATATA [CACACA_site4468],8.74 ± 0.52
3,GTATGTTTAATTTTAGTGCAATTATAAATATTTTAA [GTGCAC_site9531],8.62 ± 0.18
4,ATAAATATATATATAGTGCATATAAGCCACCTTCAA [GTGCAC_site9628],8.86 ± 0.014
5,TATAATATATACAAATGTACATATATATATATATAT [XGTACX_site4559],10.2 ± 0.42
6,TTAAATGTTATATATTGTACATATAATATATGTATT [XGTACX_site1492],8.27 ± 0.19
7,TATATATATATATACACACACACAAAAAAAAAAAAA [CACACA_site1505],10.2 ± 0.21
8,TACTGATCCACATTTATACACACCTCGGTTTGTAGA [CACACA_site417],8.56 ± 0.4
9,TAAACATAATAATATACACACATATATTGATATATA [CACACA_site2144],8.18 ± 0.43
10,TATATTTATAGGTACACACACACATATAAATAAATA [CACACA_site6345],8.65 ± 0.37
11,AAAAAATACATCAAAAGAAACATATATATATATATA [GTGCAC_negctrl_site719],10.2 ± 0.67
12,TAATCATTTTTAAATTGTACAATTTATATAATAAGT [XGTACX_site6081],8.5 ± 0.26
13,AGGATACACGGACACACACACATATATATATATATA [CACACA_site4654],10.2 ± 0.28
14,TATTATTTTTTAAATTGTACAATAAATTATAAAAGG [XGTACX_site1162],8.41 ± 0.39
15,AGTATACAGATATATACACACATATATATATATATA [CACACA_site4323],10 ± 0.41
16,TATATTTTTTAAACCACACACAATATAGAGTATAAT [CACACA_site4510],8.66 ± 0.47
17,TATATATTATATATATGTACTTATTTATTAATTTAT [XGTACX_site5253],8.29 ± 0.25
18,ATACACAAATGCATACGTACATATATATATATATAT [XGTACX_site3504],10.2 ± 0.33
